Reference: article PMC11006913
Substitutions are numbered along the chain they refer to.

Legend:
Test in all cases: PBM; 200 nM protein, PBS
Settings in all cases: dsDNA, one strand shown
HOXC10 [1] = target: HOXC10 (Homo sapiens, UniProt Q9NYD6 254-340)
HOXA2 [2] = target: HOXA2 (Homo sapiens, UniProt O43364 129-215, R185T)
MSX2 [3] = target: MSX2 (Homo sapiens, UniProt P35548 130-214, R199I)
HOXA2 [4] = target: HOXA2 (Homo sapiens, UniProt O43364 129-215, R185K)
HOXC10 [5] = target: HOXC10 (Homo sapiens, UniProt Q9NYD6 254-340, K271E)
Sequence of HOXC10 (Homo sapiens, UniProt Q9NYD6 254-340, K271E) (Q9NYD6 254-340 K271E): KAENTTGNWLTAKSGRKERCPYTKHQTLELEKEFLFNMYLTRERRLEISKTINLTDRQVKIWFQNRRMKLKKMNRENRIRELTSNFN

MSX2 [6] = target: MSX2 (Homo sapiens, UniProt P35548 130-214)
Sequence of MSX2 (Homo sapiens, UniProt P35548 130-214) (P35548 130-214): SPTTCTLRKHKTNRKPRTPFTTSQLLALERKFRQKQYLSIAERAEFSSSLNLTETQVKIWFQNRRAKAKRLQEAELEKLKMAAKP

MSX2 [7] = target: MSX2 (Homo sapiens, UniProt P35548 130-214, F161Y)
Sequence of MSX2 (Homo sapiens, UniProt P35548 130-214, F161Y) (P35548 130-214 F161Y): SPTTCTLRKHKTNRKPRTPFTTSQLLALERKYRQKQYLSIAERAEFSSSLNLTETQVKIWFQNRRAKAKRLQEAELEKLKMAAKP

HOXA2 [8] = target: HOXA2 (Homo sapiens, UniProt O43364 129-215, Y150S)
Sequence of HOXA2 (Homo sapiens, UniProt O43364 129-215, Y150S) (O43364 129-215 Y150S): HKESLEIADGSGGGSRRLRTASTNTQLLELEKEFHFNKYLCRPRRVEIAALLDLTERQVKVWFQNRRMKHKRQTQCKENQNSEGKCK

HOXA2 [9] = target: HOXA2 (Homo sapiens, UniProt O43364 129-215)
Sequence of HOXA2 (Homo sapiens, UniProt O43364 129-215) (O43364 129-215): as the sequence (O43364 129-215 Y150S) above, with S22Y counted along it

ALX4 [10] = target: ALX4 (Homo sapiens, UniProt Q9H161 200-286)
Sequence of ALX4 (Homo sapiens, UniProt Q9H161 200-286) (Q9H161 200-286): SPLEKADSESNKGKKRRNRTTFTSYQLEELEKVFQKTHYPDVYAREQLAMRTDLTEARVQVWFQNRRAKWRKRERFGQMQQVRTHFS

ALX4 [11] = target: ALX4 (Homo sapiens, UniProt Q9H161 200-286, Q225E)
Sequence of ALX4 (Homo sapiens, UniProt Q9H161 200-286, Q225E) (Q9H161 200-286 Q225E): as the sequence (Q9H161 200-286) above, with Q26E counted along it

HOXD13 [12] = target: HOXD13 (Homo sapiens, UniProt P35453 263-343, T313R)
Sequence of HOXD13 (Homo sapiens, UniProt P35453 263-343, T313R) (P35453 263-343 T313R): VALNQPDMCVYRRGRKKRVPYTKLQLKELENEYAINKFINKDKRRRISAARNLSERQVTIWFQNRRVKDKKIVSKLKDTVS

HOXD13 [13] = target: HOXD13 (Homo sapiens, UniProt P35453 263-343)
Sequence of HOXD13 (Homo sapiens, UniProt P35453 263-343) (P35453 263-343): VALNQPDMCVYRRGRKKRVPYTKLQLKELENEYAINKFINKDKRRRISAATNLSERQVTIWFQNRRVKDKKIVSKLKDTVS

HOXD13 [14] = target: HOXD13 (Homo sapiens, UniProt P35453 263-343, T313A)
Sequence of HOXD13 (Homo sapiens, UniProt P35453 263-343, T313A) (P35453 263-343 T313A): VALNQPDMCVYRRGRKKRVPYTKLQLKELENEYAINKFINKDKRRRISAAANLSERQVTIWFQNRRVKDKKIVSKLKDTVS

ALX3 [15] = target: ALX3 (Homo sapiens, UniProt O95076 139-225, N203Q)
Sequence of ALX3 (Homo sapiens, UniProt O95076 139-225, N203Q) (O95076 139-225 N203Q): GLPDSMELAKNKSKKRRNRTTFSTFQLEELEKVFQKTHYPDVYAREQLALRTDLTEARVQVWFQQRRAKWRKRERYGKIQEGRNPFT

NKX2-6 [16] = target: T1, NKX2-6 (Homo sapiens, UniProt A6NCS4 118-204)
T1 sequence: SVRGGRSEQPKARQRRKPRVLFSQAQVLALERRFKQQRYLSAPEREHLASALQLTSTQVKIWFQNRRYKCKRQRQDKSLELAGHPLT

ALX3 [17] = target: ALX3 (Homo sapiens, UniProt O95076 139-225)
Sequence of ALX3 (Homo sapiens, UniProt O95076 139-225) (O95076 139-225): as the sequence (O95076 139-225 N203Q) above, with Q65N counted along it

ALX3 [18] = target: ALX3 (Homo sapiens, UniProt O95076 139-225, L168Q)
Sequence of ALX3 (Homo sapiens, UniProt O95076 139-225, L168Q) (O95076 139-225 L168Q): as the sequence (O95076 139-225 N203Q) above, with L30Q, Q65N counted along it

NKX2-6 [19] = target: T2, NKX2-6 (Homo sapiens, UniProt A6NCS4 118-204, F151L)
T2 sequence: T1 sequence with F34L

ALX3 [20] = target: ALX3 (Homo sapiens, UniProt O95076 139-225, L168V)
Sequence of ALX3 (Homo sapiens, UniProt O95076 139-225, L168V) (O95076 139-225 L168V): as the sequence (O95076 139-225 N203Q) above, with L30V, Q65N counted along it

ALX3 [21] = target: ALX3 (Homo sapiens, UniProt O95076 139-225, N203S)
Sequence of ALX3 (Homo sapiens, UniProt O95076 139-225, N203S) (O95076 139-225 N203S): as the sequence (O95076 139-225 N203Q) above, with Q65S counted along it

ALX1 [22] = target: ALX1 (Homo sapiens, UniProt Q15699 118-204, L144V)
Sequence of ALX1 (Homo sapiens, UniProt Q15699 118-204, L144V) (Q15699 118-204 L144V): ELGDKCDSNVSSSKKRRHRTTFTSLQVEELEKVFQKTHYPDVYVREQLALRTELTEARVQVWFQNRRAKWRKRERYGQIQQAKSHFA

ALX1 [23] = target: ALX1 (Homo sapiens, UniProt Q15699 118-204, L144R)
Sequence of ALX1 (Homo sapiens, UniProt Q15699 118-204, L144R) (Q15699 118-204 L144R): as the sequence (Q15699 118-204 L144V) above, with V27R counted along it

ALX1 [24] = target: ALX1 (Homo sapiens, UniProt Q15699 118-204)
Sequence of ALX1 (Homo sapiens, UniProt Q15699 118-204) (Q15699 118-204): as the sequence (Q15699 118-204 L144V) above, with V27L counted along it

PAX4 [25] = target: T3, PAX4 (Homo sapiens, UniProt O43316 9-242, R200K)
T3 sequence: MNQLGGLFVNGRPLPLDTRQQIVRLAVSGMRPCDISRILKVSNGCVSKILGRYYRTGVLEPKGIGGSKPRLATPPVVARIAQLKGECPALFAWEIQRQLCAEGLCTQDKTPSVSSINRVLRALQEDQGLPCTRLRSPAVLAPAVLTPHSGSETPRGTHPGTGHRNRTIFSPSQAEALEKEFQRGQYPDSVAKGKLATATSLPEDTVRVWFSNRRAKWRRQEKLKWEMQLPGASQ

PRRX1 [26] = target: PRRX1 (Homo sapiens, UniProt P54821 80-166, F113S)
Sequence of PRRX1 (Homo sapiens, UniProt P54821 80-166, F113S) (P54821 80-166 F113S): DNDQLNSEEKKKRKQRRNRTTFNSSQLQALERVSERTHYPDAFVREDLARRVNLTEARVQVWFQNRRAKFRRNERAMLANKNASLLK

PAX4 [27] = target: T4, PAX4 (Homo sapiens, UniProt O43316 9-242)
T4 sequence: T3 sequence with K192R

HOXB6 [28] = target: HOXB6 (Homo sapiens, UniProt P17509 132-218, K202E)
Sequence of HOXB6 (Homo sapiens, UniProt P17509 132-218, K202E) (P17509 132-218 K202E): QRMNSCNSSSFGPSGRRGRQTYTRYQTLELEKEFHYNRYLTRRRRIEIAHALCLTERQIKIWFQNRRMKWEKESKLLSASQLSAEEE

PAX4 [29] = target: T5, PAX4 (Homo sapiens, UniProt O43316 9-242, R200Q)
T5 sequence: T3 sequence with K192Q

PAX4 [30] = target: T6, PAX4 (Homo sapiens, UniProt O43316 9-242, F177V)
T6 sequence: T3 sequence with F169V, K192R

PAX4 [31] = target: T7, PAX4 (Homo sapiens, UniProt O43316 9-242, F177Y)
T7 sequence: T3 sequence with F169Y, K192R

PAX4 [32] = target: T8, PAX4 (Homo sapiens, UniProt O43316 9-242, R227W)
T8 sequence: T3 sequence with K192R, R219W

PRRX1 [33] = target: PRRX1 (Homo sapiens, UniProt P54821 80-166)
Sequence of PRRX1 (Homo sapiens, UniProt P54821 80-166) (P54821 80-166): as the sequence (P54821 80-166 F113S) above, with S34F counted along it

HOXB6 [34] = target: HOXB6 (Homo sapiens, UniProt P17509 132-218)
Sequence of HOXB6 (Homo sapiens, UniProt P17509 132-218) (P17509 132-218): as the sequence (P17509 132-218 K202E) above, with E71K counted along it

Sequence of HOXC10 (Homo sapiens, UniProt Q9NYD6 254-340) (Q9NYD6 254-340): as the sequence (Q9NYD6 254-340 K271E) above, with E18K counted along it
Sequence of HOXA2 (Homo sapiens, UniProt O43364 129-215, R185T) (O43364 129-215 R185T): as the sequence (O43364 129-215 Y150S) above, with S22Y, R57T counted along it
Sequence of MSX2 (Homo sapiens, UniProt P35548 130-214, R199I) (P35548 130-214 R199I): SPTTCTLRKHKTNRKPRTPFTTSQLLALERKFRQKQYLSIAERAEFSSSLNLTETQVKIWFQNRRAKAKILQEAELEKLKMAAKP
Sequence of HOXA2 (Homo sapiens, UniProt O43364 129-215, R185K) (O43364 129-215 R185K): as the sequence (O43364 129-215 Y150S) above, with S22Y, R57K counted along it

Sequence: GCCCGCAC
- binding signal (HOXC10 [1]): 10.1 upbm affinity estimate (log intensity, higher = more binding, comparable within an allelic series)
- binding signal (HOXA2 [2]): 7.43 upbm affinity estimate (log intensity, higher = more binding, comparable within an allelic series)
- binding signal (MSX2 [3]): 9.56 upbm affinity estimate (log intensity, higher = more binding, comparable within an allelic series)
- binding signal (HOXA2 [4]): 10.2 upbm affinity estimate (log intensity, higher = more binding, comparable within an allelic series)
- binding signal (HOXC10 [5]): 9.97 upbm affinity estimate (log intensity, higher = more binding, comparable within an allelic series)
- binding signal (MSX2 [6]): 9.65 upbm affinity estimate (log intensity, higher = more binding, comparable within an allelic series)
- binding signal (MSX2 [7]): 9.65 upbm affinity estimate (log intensity, higher = more binding, comparable within an allelic series)
- binding signal (HOXA2 [8]): 10.4 upbm affinity estimate (log intensity, higher = more binding, comparable within an allelic series)
- binding signal (HOXA2 [9]): 7.36 upbm affinity estimate (log intensity, higher = more binding, comparable within an allelic series)

Sequence: AGCGCTTG
- binding signal (HOXC10 [1]): 10 upbm affinity estimate (log intensity, higher = more binding, comparable within an allelic series)
- binding signal (ALX4 [10]): 7.96 upbm affinity estimate (log intensity, higher = more binding, comparable within an allelic series)
- binding signal (ALX4 [11]): 8.27 upbm affinity estimate (log intensity, higher = more binding, comparable within an allelic series)
- binding signal (HOXC10 [5]): 10.1 upbm affinity estimate (log intensity, higher = more binding, comparable within an allelic series)

Sequence: CTTTATTA
- binding signal (HOXC10 [1]): 12.2 upbm affinity estimate (log intensity, higher = more binding, comparable within an allelic series)
- binding signal (HOXD13 [12]): 10.6 upbm affinity estimate (log intensity, higher = more binding, comparable within an allelic series)
- binding signal (HOXD13 [13]): 11.8 upbm affinity estimate (log intensity, higher = more binding, comparable within an allelic series)
- binding signal (HOXC10 [5]): 11.7 upbm affinity estimate (log intensity, higher = more binding, comparable within an allelic series)
- binding signal (HOXD13 [14]): 11.5 upbm affinity estimate (log intensity, higher = more binding, comparable within an allelic series)

Sequence: CCCCCAGG
- binding signal (HOXC10 [1]): 10.1 upbm affinity estimate (log intensity, higher = more binding, comparable within an allelic series)
- binding signal (ALX3 [15]): 7.76 upbm affinity estimate (log intensity, higher = more binding, comparable within an allelic series)
- binding signal (NKX2-6 [16]): 9.38 upbm affinity estimate (log intensity, higher = more binding, comparable within an allelic series)
- binding signal (HOXC10 [5]): 10.1 upbm affinity estimate (log intensity, higher = more binding, comparable within an allelic series)
- binding signal (ALX3 [17]): 7.79 upbm affinity estimate (log intensity, higher = more binding, comparable within an allelic series)
- binding signal (ALX3 [18]): 7.67 upbm affinity estimate (log intensity, higher = more binding, comparable within an allelic series)
- binding signal (NKX2-6 [19]): 9.1 upbm affinity estimate (log intensity, higher = more binding, comparable within an allelic series)
- binding signal (ALX3 [20]): 7.72 upbm affinity estimate (log intensity, higher = more binding, comparable within an allelic series)
- binding signal (ALX3 [21]): 7.71 upbm affinity estimate (log intensity, higher = more binding, comparable within an allelic series)

Sequence: ATTTATAG
- binding signal (HOXC10 [1]): 12.2 upbm affinity estimate (log intensity, higher = more binding, comparable within an allelic series)
- binding signal (ALX1 [22]): 8.9 upbm affinity estimate (log intensity, higher = more binding, comparable within an allelic series)
- binding signal (HOXD13 [12]): 11.1 upbm affinity estimate (log intensity, higher = more binding, comparable within an allelic series)
- binding signal (ALX1 [23]): 9.04 upbm affinity estimate (log intensity, higher = more binding, comparable within an allelic series)
- binding signal (HOXD13 [13]): 12.1 upbm affinity estimate (log intensity, higher = more binding, comparable within an allelic series)
- binding signal (HOXC10 [5]): 11.4 upbm affinity estimate (log intensity, higher = more binding, comparable within an allelic series)
- binding signal (HOXD13 [14]): 11.9 upbm affinity estimate (log intensity, higher = more binding, comparable within an allelic series)
- binding signal (ALX1 [24]): 9.11 upbm affinity estimate (log intensity, higher = more binding, comparable within an allelic series)

Sequence: CGCCCCCG
- binding signal (HOXC10 [1]): 10 upbm affinity estimate (log intensity, higher = more binding, comparable within an allelic series)
- binding signal (PAX4 [25]): 9.05 upbm affinity estimate (log intensity, higher = more binding, comparable within an allelic series)
- binding signal (PRRX1 [26]): 9.19 upbm affinity estimate (log intensity, higher = more binding, comparable within an allelic series)
- binding signal (PAX4 [27]): 9.27 upbm affinity estimate (log intensity, higher = more binding, comparable within an allelic series)
- binding signal (HOXB6 [28]): 8.93 upbm affinity estimate (log intensity, higher = more binding, comparable within an allelic series)
- binding signal (HOXD13 [12]): 9.18 upbm affinity estimate (log intensity, higher = more binding, comparable within an allelic series)
- binding signal (PAX4 [29]): 9.26 upbm affinity estimate (log intensity, higher = more binding, comparable within an allelic series)
- binding signal (HOXD13 [13]): 9.19 upbm affinity estimate (log intensity, higher = more binding, comparable within an allelic series)
- binding signal (PAX4 [30]): 9.01 upbm affinity estimate (log intensity, higher = more binding, comparable within an allelic series)
- binding signal (HOXC10 [5]): 9.94 upbm affinity estimate (log intensity, higher = more binding, comparable within an allelic series)
- binding signal (PAX4 [31]): 8.92 upbm affinity estimate (log intensity, higher = more binding, comparable within an allelic series)
- binding signal (HOXD13 [14]): 9.4 upbm affinity estimate (log intensity, higher = more binding, comparable within an allelic series)
- binding signal (PAX4 [32]): 9.12 upbm affinity estimate (log intensity, higher = more binding, comparable within an allelic series)
- binding signal (PRRX1 [33]): 9.18 upbm affinity estimate (log intensity, higher = more binding, comparable within an allelic series)
- binding signal (HOXB6 [34]): 8.91 upbm affinity estimate (log intensity, higher = more binding, comparable within an allelic series)
